Measured values reported in PubChem BioAssay (NCI).
The panel holds about 83,000 compounds, 20% with a hit somewhere; the sample as a whole holds those more often.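 Single-dose data. Exposure time 48 hours. Values below 10 considered active.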 Values without a mark were called inactive. Activity calls are given as the source filed them.

These molecules were tested on MDA-MB-468 breast (assay: NCI-60 one-dose screen, 48 h (100 = growth as untreated, 0 = no growth, -100 = all killed)). Conditions: 10 µM unless noted.
Protocol: Growth inhibition of the MDA-MB-468 human Breast tumor cell line is measured as a screen for anti-cancer activity. Cells are grown in 96 well plates and exposed to the test compound for 48 hours. Compounds are tested at a single concentration, which is 10^-5 M for most compounds. The reported endpoint is percent growth (GI% or GIPRCNT), where numbers from 0 - 100% represent growth inhibition, and numbers from -100% - 0 represent cell death. For example, a value of 40 represents 60% growth inhibition. A value of 0 means no net growth occurred over the course of the experiment. A value of -40 indicates 40% of cells at the beginning of the experiment died by the end of the experiment. A value of -100 means all cells are dead at the end of the experiment.
NCI-60 Human Tumor Cell Lines Screen was performed using the standard one-dose NCI protocol, which is described in more detail at https://dtp.cancer.gov/discovery_development/nci-60/default.htm.
Compounds with GIPRCNT values below 10 were considered active. Activity score was based on GIPRCNT using the following formula: […]
Score is 0 for GIPRCNT values of 100 or above, 50 for GIPRCNT values of 0, and 100 for GIPRCNT values of -100.
In the case of `Nc1cc2ccccc2c(=O)n1NC(=O)c1ccccc1`, the growth is reported as -35.4% (active). Work on `Cc1cc(=O)oc2cc(OCC(O)CNN3C(=O)c4cccc5c(N6CCN(C)CC6)ccc(c45)C3=O)ccc12` (stereo not given) yielded a growth of 108%. For `CN1C(=O)C(O)(CC(=O)c2cc3ccccc3oc2=O)c2ccccc21` (stereo not given), the growth was 82.6%. Work on `CC1CCc2c(sc3nc(SCC(=O)c4cccc([N+](=O)[O-])c4)n(-c4ccccc4)c(=O)c23)C1` (stereo not given) yielded a growth of 83%. Molecule `COc1cc(CNC(=O)C[C@H](C)CCC=C(C)C)ccc1OCc1cn(-c2ccc(Cl)c(Cl)c2)nn1` has a growth of 55%. `CCCCN1C(=O)/C(=C\C(=O)c2cc3ccccc3oc2=O)c2ccccc21` gave a growth of 18.1%. For `Cc1ccc(C(=O)Nc2cc(-n3cnc(F)c3)cc(C(F)(F)F)c2)cc1C#Cc1cnc2cccnn12`, the growth was 81.7%. `COc1cccc(C(N)=Nc2ccc(OCCCCCCCCn3cncn3)cc2)c1` gave a growth of 24.8%. `c1n[nH]cc1-c1nc2ccc3cn[nH]c3c2c2c1CCCC2` showed a growth of 78.5%. With `Cn1cc(-c2cc(N)n3nc(-c4c[nH]c5ccccc45)cc3n2)c2cc(Br)ccc21` the growth was -80.8% (active). Work on `COc1ccc(N=Nc2c(N)nn3c(-c4ccc5c(c4)C=S=C5)ccnc23)cc1` yielded a growth of 16.6%. For `COc1cc(CNC(=O)C[C@H](C)CCC=C(C)C)ccc1OCc1cn(-c2ccccc2Cl)nn1`, the growth was 28.5%. With `CCCCCCCCc1ccc(C(=O)Nc2ccc(C)c(OP(=O)(O)O)c2)cc1` the growth was 104%. `O=C(CSc1nnc(-c2ccc(-c3nc4ccc(Cl)cc4[nH]3)cc2)o1)Nc1ccc(Br)cc1` gave a growth of 50.8%. `OC(c1ccccc1)(c1ccccc1)C1CCN(c2ccc3nnc(Cl)n3n2)CC1` was tested, and the growth was 30.4%. For `O=c1ccc(Cn2c(C(F)(F)F)cc3c(Cl)ncnc32)c[nH]1`, the growth was 37.2%. `O=C(Nc1ccc(-c2ccc3c(c2)NC(=O)/C3=C\c2ccc[nH]2)cc1)Nc1cccc(Cl)c1` was tested, and the growth was -55.5% (active). `COc1cc(/C=N/NC(=O)c2ccc(OCc3nc4ccc(C)cc4[nH]3)cc2)cc(OC)c1OC` showed a growth of 41.5%. For `C[C@H](NC(=O)c1ccc2c(-c3ccc(C(F)(F)F)cc3)cccc2c1)c1ccccn1`, the growth was 7.67% (active). Work on `CC(=O)c1ccc2c(N)c(C(=O)Nc3ccc(C(F)(F)F)cc3)sc2n1` yielded a growth of 10.6%. With `COc1ccc(NC(=O)NN2C(=O)c3ccccc3N(C)C2c2ccc(OC)cc2)cc1` (stereo not given) the growth was 102%. For `CS(=O)(=O)Nc1cc(-c2ccc3ncnc(N4CCc5cc(F)c(Cl)cc54)c3c2)cnc1Cl`, the growth was -60.2% (active). For `CCc1ccc(SC2c3cc(OC)ccc3Oc3nc(N)c(C#N)c(N)c32)cc1` (stereo not given), the growth was -78.8% (active). In the case of `NS(=O)(=O)c1ccc(Nc2nc(SCC(=O)c3ccc(F)cc3)nc3ccccc23)cc1`, the growth is reported as 11.4%. For `Nc1cc(-c2c[nH]c3ccc(Br)cc23)nc2cc(-c3c[nH]c4ccccc34)nn12`, the growth was -81.8% (active). For `Cn1cc(-c2cc(N)n3nc(-c4c[nH]c5ccc(Cl)cc45)cc3n2)c2cc(Br)cnc21`, the growth was -93.6% (active). For `CN(C)c1nc(NCCNS(=O)(=O)c2ccc(C(=O)/C=C/c3ccc(C(F)(F)F)cc3)cc2)nc(N2CCOCC2)n1`, the growth was -96.1% (active). In the case of `O=C(Cc1c(-c2cccc([N+](=O)[O-])c2)n(-c2ncnc3c2c(-c2ccccc2)c(-c2ccccc2)n3Cc2ccccc2)[nH]c1=O)c1ccc(Cl)c(Cl)c1`, the growth is reported as -10.4% (active). Work on `CC(C)(C)C(=O)C1CC(C#N)=C2C=Cc3c(ccc4ccccc34)N21` (stereo not given) yielded a growth of 96.2%. For `N#Cc1cc(-c2ccc3ncnc(N4CCc5cc(F)c(Cl)cc54)c3c2)cnc1N`, the growth was -14.7% (active). Work on `CCCn1c(NC(=O)c2cccc(C(N)=O)c2)nc2ccc(CN3CCCCC3)cc21` yielded a growth of 109%. In the case of `COc1cc(/C=N/NC(=O)c2ccc(OCc3nc4ccc(Cl)cc4[nH]3)cc2)cc(OC)c1OC`, the growth is reported as 43.4%. With `O=C(OCCOCCO)N(c1cccc(Br)c1)c1nc(SCCN2CCOCC2)nc2c1cnn2CC(Cl)c1ccc(Br)cc1` (stereo not given) the growth was -2.54% (active). In the case of `Cn1cc(-c2cc(N)n3nc(-c4c[nH]c5ccccc45)cc3n2)c2ccccc21`, the growth is reported as -79.8% (active). `O=C(NNC(=O)c1ccc(OCc2nc3ccc(Cl)cc3[nH]2)cc1)Nc1ccc(Cl)c(C(F)(F)F)c1` was tested, and the growth was 22.4%. In the case of `C[C@H]1[C@@H](CC(=O)N[C@@H](Cc2coc3ccccc23)B(O)O)O[C@@H]2OC3(C)CC[C@H]4[C@H](C)CC[C@@H]1[C@@]24O3`, the growth is reported as -49.6% (active). `CN1CCN(C(=O)Oc2cc3c(c4ccccc24)[C@H](CCl)CN3C(=O)c2cc3cc(OCCCN4CCC4)ccc3[nH]2)[C@H]2CSSC[C@H]21` was tested, and the growth was -78.4% (active). For `C=CC[n+]1cccc2c3ccccc3ccc21`, the growth was -9.82% (active). Molecule `COC(=O)c1c(C(=O)OC)c2c3ccccc3c3ccccc3n2c1C(=O)C(F)(F)F` has a growth of 92%. `COc1cncc(-c2ccc3ncnc(N4CCc5ccc(Cl)cc54)c3c2)c1` was tested, and the growth was -67.4% (active).
